# SMN2 splice enh: qHTS Assay for Enhancers of SMN2 Splice Variant Expression; HEK293 SMN2-luciferase splicing reporter, luminescence, 30-36 h; Potency, µM (series often up to 46.1 µM), inactives show top-dose activity change, positive = activation, usual class: activators; actives 2.8% (n = 210,000); note: % of control where 0% means no effect; nearly all actives have a fitted effect of over 55% in size
#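 HEK293 cells carry an SMN2 […]–luciferase reporter in which exon 7 inclusion puts luciferase in frame. Cells were plated 10-12 h before compound addition, then incubated 30-36 h at 37C. ONE-Glo luminescence was read; sodium butyrate at 4.5 mM final served as control.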
# ELG1 genotox: qHTS screen for small molecules that induce genotoxicity in human embryonic kidney (HEK293T) cells expressing luciferase-tagged ELG1 | HEK293T ELG1-luciferase reporter, luminescence, 16 h | Potency, µM (series often up to 46 µM), without a hit: at the highest dose activity change, positive = activation, most hits filed as activators | actives 1.3% (n = 330,000) | AID 504466, 2011; note: % of control where 0% means no effect; nearly all actives have a fitted effect of over 60% in size
#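 Step 1: seed 2,000 HEK293T ELG1-luciferase cells per well. Step 2: add compound or DMSO, incubate 16 hr at 37 °C. Step 3: ONE-Glo, 30 min at room temperature, read luminescence.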
# ELG1 DNA repair: qHTS screen for small molecules that inhibit ELG1-dependent DNA repair in human embryonic kidney (HEK293T) cells expressing luciferase-tagged ELG1 | actives 2.3% (n = 330,000) | AID 504467, 2011 | HEK293T ELG1-luciferase reporter, luminescence, 16 h; DNA damage induced by 5-fluorouridine | Potency, µM (top dose mostly 46.1 µM), for inactives: at the highest dose activity change, negative = inhibition, usual class: inhibitors; note: % is set by controls: 0 for no effect and ±100 for the full control effect; nearly all actives have a fitted effect of over 55% in size
#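 Quantitative HTS, concentration-response format. 2,000 cells/well co-treated with 5-fluorouridine and compound, 16 hr in 5% CO2 at 37 °C; ONE-Glo luminescence read after 30 min.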
# FLuc counter: qHTS profiling assay for firefly luciferase inhibitor/activator using purifed enzyme and Km concentrations of substrates (counterscreen for miR-21 project); purified FLuc, Km substrates, luminescence inhibition; Potency, µM (titrated, usually from 57.5 µM), inactives show top-dose activity change, negative = inhibition, usual class: inhibitors; actives 6.9% (n = 360,000); AID 588342, 2011;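 note: plate controls were vehicle for no effect and reference inhibitor for full effect; nearly all actives have a fitted effect of over 55% in size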
# Target sequence (P08659 whole entry, looked up): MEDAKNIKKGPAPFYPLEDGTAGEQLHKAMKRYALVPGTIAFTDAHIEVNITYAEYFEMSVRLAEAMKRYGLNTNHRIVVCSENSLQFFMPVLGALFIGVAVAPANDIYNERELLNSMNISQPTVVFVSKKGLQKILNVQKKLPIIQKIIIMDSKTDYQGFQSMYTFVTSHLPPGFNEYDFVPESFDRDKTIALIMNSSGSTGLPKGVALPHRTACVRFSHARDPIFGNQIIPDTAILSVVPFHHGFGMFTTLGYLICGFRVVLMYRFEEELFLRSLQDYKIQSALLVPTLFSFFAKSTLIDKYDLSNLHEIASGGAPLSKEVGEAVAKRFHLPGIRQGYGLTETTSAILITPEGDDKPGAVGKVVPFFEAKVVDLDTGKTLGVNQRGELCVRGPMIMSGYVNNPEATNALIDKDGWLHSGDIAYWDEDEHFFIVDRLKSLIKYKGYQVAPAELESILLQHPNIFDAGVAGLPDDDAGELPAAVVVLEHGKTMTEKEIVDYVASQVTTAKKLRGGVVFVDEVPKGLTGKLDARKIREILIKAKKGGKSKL
#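 Purified P. pyralis luciferase, 10 nM final, with Km-level 10 uM D-luciferin and 10 uM ATP in 50 mM Tris acetate pH 7.5, 10 mM Mg acetate, 0.01% Tween-20, 0.05% BSA; 6-point qHTS titration about 60 µM downward; luminescence read.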
# NPC1 promoter act: qHTS Assay for NPC1 Promoter Activators | Huh7 NPC1 promoter luciferase reporter, 24 h | Potency, µM (doses to about 9.22 µM), for the others: at the top dose activation, most hits filed as activators | actives 2.4% (n = 320,000) | AID 485313, 2010; note: % of control where 0% means no effect; nearly all actives have a fitted effect of over 60% in size
#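 NPC1 promoter–luciferase Huh7 cells; 24 h compound; luminescence.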
# Rab9 prom act: qHTS Assay for Rab9 Promoter Activators; actives 2.8% (n = 320,000); Potency, µM (top dose mostly 9.22 µM), inactives show at the top dose activation, negative = inhibition, most hits filed as activators; Huh7 Rab9 promoter-luciferase reporter, luminescence, 24 h; AID 485297, 2010; note: % of control where 0% means no effect; nearly all actives have a fitted effect of over 60% in size
#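 Using Huh7 cells stably transfected with Rab9 promoter–luciferase, compounds were incubated 24 h at 37 °C, 5% CO2; luciferase luminescence was read 10 min after reagent addition.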
# * marks the source's active call; other numbers are inactive results; ? = inconclusive; / = no result shown; [ ] = another dose, or the depositor's remark. The list is not random: actives were taken first. Their share in the collection is about 9.3%. Calls come from the whole dose curve; as a rule, active = well fitted curve in the direction sought with a large enough effect; inconclusive = small, poorly fitted or top-dose-only effect, or another doubt; inactive = no such curve, though single readings can be large; an effect the other way counts as inactive or inconclusive. Potency is the fitted concentration of half-maximal effect.
SMILES,SMN2 splice enh,ELG1 genotox,ELG1 DNA repair,FLuc counter,NPC1 promoter act,Rab9 prom act
O=C(C1CCN(c2nc3ccc(Br)cc3s2)CC1)N1CCC2(CC1)OCCO2,-77%,?,?,13µM*,-2%,-12%
Cc1ccc(CSc2ncccc2C(=O)O)cc1,?,?,?,17µM*,-1%,1%
CCOc1ccc(N2C(=O)NC(=O)/C(=C\c3ccc(N4CCOCC4)cc3C)C2=O)cc1,-5%,3%,?,?,0%,2%
C=CC[C@@H](CC(=O)N(CCO)Cc1ccccc1)C(=O)NC[C@@H](OC(=O)[C@@H](CC=C)CC(=O)OC(C)(C)C)c1ccccc1,/,-7%,21µM*,/,/,/
CCN(CC)C(=O)c1ccc(NC(=O)c2cccc(F)c2)cc1,0%,?,?,15µM*,20%,18%
COC1CC(OC2CCC3(C)C(CCC4C3CCC3(C)C(C5=CC(=O)OC5)C(OC(C)=O)CC43O)C2)OC(C)C1OC1OC(COC2OC(CO)C(O)C(O)C2O)C(O)C(O)C1O (configuration not stated),/,-11%,2.9µM*,-3%,-44%,-42%
O=C(c1ccccc1)N1CCC2(CC1)OCCO2,/,0%,1%,1%,-4%,0%
CC(C)(OOC(C)(C)c1ccccc1)c1ccccc1,-2%,/,/,/,/,/
C[C@H]1C2C=C[C@H]1[C@@H](C(=O)O)[C@@H]2c1c2ccc(=O)c(O)c-2oc2c(O)c(O)ccc12,-3%[9.22 µM],/,/,/,/,/
O=C(NNc1c(F)c(F)cc(F)c1F)c1cc2ccccc2oc1=O,22%,?,?,?,?,3.2µM*
Cc1cc(C=C2C(=O)N(C)C(=S)N(C)C2=O)c(C)n1-c1ccncc1,/,8%,26%,27µM*,-3%,-6%
CNC(=O)c1cccn(Cc2ccc(C(F)(F)F)cc2)c1=O,-8%,18µM*,?,0%,-14%,14%
O=C(CCc1nnc(CCCCc2ccccc2)o1)N1CCCC(O)C1 (configuration not stated),/,6%,?,-15%,-1%,8%
CCOc1ccc(-c2cn3c(n2)sc2cc(C(=O)N4CCCC(C)C4)ccc23)cc1 (configuration not stated),0%,/,/,4.3µM*,/,/
COc1ccccc1NC(=O)Oc1cccc(OC(=O)c2ccccc2)c1,/,-1%,-3%,?,4%,-7%
C#C[C@]1(O)CCC2C3CCC4=C/C(=N/OCC(=O)NC(C)C(=O)NC(CCSC)C(=O)O)CC[C@]4(C)C3CC[C@@]21C (some centres not stated),/,0%,8.2µM*,4%,0%,0%
C=C(C)C#N,4%,/,/,/,/,/
C[C@@]12CC[C@H]3[C@H](CCC4=CC(=O)CC[C@H]43)[C@H]1CC[C@H]2OC1(O)C(=O)c2ccccc2C1=O,6%[9.22 µM],/,/,/,/,/
C=C(CO)CC1CC(O)[C@]2(C)OC3CC4OC5C[C@]6(C)O[C@]7(C)CCC8OC9C[C@]%10(C)OC%11C(C)=CC(=O)OC%11CC%10OC9C[C@@H](C)C8OC7CC6O[C@]5(C)C/C=C\C4OC3CC2O1 (some centres not stated),/,-11%,-20%,1%,-3%,-11%
O=C(CSc1ccc(-c2ccco2)nn1)Nc1ccccc1,-21%,-1%,?,?,3%,18%
CC(C)CCn1c(N2CCN(c3cccc(Cl)c3)CC2)nc2c1c(=O)[nH]c(=O)n2C,-12%,-3%,15µM*,3%,1%,0%
N#CC(C#N)=NNc1ccc([N+](=O)[O-])cc1,/,-11%,-29%,17µM*,0%,-7%
O=C1NC(=O)N(CC2CCCO2)C(=O)/C1=C/c1cccs1 (configuration not stated),/,8%,?,?,-1%,-2%
OC(c1ccc(Cl)cc1)(c1ccc(Cl)cc1)C(Cl)(Cl)Cl,1%,/,/,/,/,/
C/C(=N\OC(=O)NC(C)C)c1sc(-c2ccc(Cl)cc2)nc1C,?,?,?,13µM*,?,?
SMILES,SMN2 splice enh,ELG1 genotox,ELG1 DNA repair,FLuc counter,NPC1 promoter act,Rab9 prom act
Cc1cccc(N2CCN(C(=O)CCNS(=O)(=O)c3ccc4c(c3)oc(=O)n4C)CC2)c1C,/,-2%[9.26 µM],?,1%,-7%,-4%
O=C(O)C(O)(c1ccc(-c2ccccc2)cc1)c1ccc(-c2ccccc2)cc1,-10%[9.22 µM],/,/,/,/,/
CC(C)(C)C(=O)c1cn(CC(=O)NCc2ccco2)c2ccccc12,14µM*,?,?,?,?,3.2µM*
CC(C)(C)c1ccc(O)c(C[N+](C)(C)C)c1,1%[9.22 µM],/,/,/,/,/
COc1ccc(NC(=O)CSc2nc(-c3ccco3)cc(C(F)(F)F)n2)cc1OC,-48%,/,/,3%,/,/
CCOc1ccc2nc(N=Nc3c(O)[nH]c(=S)[nH]c3=O)sc2c1,3%,-6%,-1%,19µM*,-4%,-1%
COc1ccc(CN2C(=O)NC(=O)/C(=C\c3cc(OC)c(OC)c(OC)c3)C2=O)cc1,-42%,5%,?,19µM*,1%,0%
Cc1cccc(N)c1C,17%,/,/,/,/,/
Cc1cc(NC(=O)c2noc3c2CCCCC3)no1,?,?,?,15µM*,?,?
COc1ccc(C(=O)C23CN4CN(CN(C4)C2)C3)cc1,/,0%,-7%,0%,-5%,-9%
CN(N=O)c1ccc(O)c(O)c1,-42%,/,/,/,0%[46.1 µM],1%[46.1 µM]
COc1ccc(-c2nc3ccc(C(=O)N4CCC5(CC4)OCCO5)cc3nc2-c2ccc(OC)cc2)cc1,/,-10%,16µM*,1%,-2%,-5%
COC(=O)C(Cc1ccc(N(CCCl)CCCl)cc1)N=Cc1ccccc1O (configuration not stated),/,?,18µM*,-13%,-34%,-49%
